# Assay results reported in PubChem BioAssay (NCATS).
# Records with an inconclusive call do not appear. A call without a number means that no potency is given here. Calls of active or inactive are those of the source. The call rests on the fitted dose curve; in most records, active means well fitted curve in the direction sought with a large enough effect; inconclusive means small, poorly fitted or top-dose-only effect, or another doubt; inactive means no such curve, though single readings can be large; an effect the other way counts as inactive or inconclusive.
# Legend:
# [1] = target: N-terminal Xaa-Pro-Lys N-methyltransferase 1 (Homo sapiens) (UniProt Q9BV86); assay: Confirmatory qHTS for Inhibitors of N-terminal methyltransferase 1 (NTMT1): MTaseGlo Assay (AID 1645874);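 further: luminescence from SAH made as NTMT1 methylates SPKRIA peptide using SAM; nearly all actives have a fitted effect of over 65% in size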
# Outline: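 Luminescent MTase-Glo read-out of SAH. 125 nM NTMT1, 100 uM SAM, 1 uM SPKRIA substrate, 30 min RT reaction after 15 min compound preincubation. Normalized to no-enzyme and DMSO controls; Hill fit.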
# [2] = Primary qHTS for inhibitors of nuclear receptor binding SET domain protein 2 (NSD2) in an isogenic RCH-ACV NSD2 p.E1099K mutant (9B) (AID 1645876); further: nearly all actives have a fitted effect of over 70% in size; further: potency means the concentration at half of the fitted maximal effect
# [3] = Primary qHTS for inhibitors of nuclear receptor binding SET domain protein 2 (NSD2) in an RCH-ACV wild type WT cells (2C) (AID 1645877); further: nearly all actives have a fitted effect of over 70% in size; further: potency means the concentration at half of the fitted maximal effect
# [4] = target: Rap guanine nucleotide exchange factor 3 (Homo sapiens) (UniProt O95398); assay: Confirmatory qHTS for agonist of cAMP-regulated guanine nucleotide exchange factor 3 (EPAC1) (AID 1645881);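 further: EPAC1 catalysed release of BODIPY-GDP from Rap1B seen as fluorescence loss; nearly all actives have a fitted effect of over 75% in size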
# [5] = target: Rap guanine nucleotide exchange factor 4 (Homo sapiens) (UniProt Q8WZA2); assay: Confirmatory qHTS for agonist of cAMP-regulated guanine nucleotide exchange factor 4 (EPAC2) (AID 1645884);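 further: nucleotide exchange releases bodipy-GDP from Rap1 and this lowers its fluorescence; nearly all actives have a fitted effect of over 65% in size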
# [6] = target: Catechol O-methyltransferase (Homo sapiens) (UniProt P21964); assay: Confirmatory Screen for Target Class Profiling of Small Molecule Inhibitors of Methyltransferases (AID 1745852); details: MTase-Glo luminescence, SAH detection, recombinant enzyme; measured here: COMT max response; stronger effect = lower value
# [7] = target: Guanidinoacetate N-methyltransferase (Homo sapiens) (UniProt Q14353); assay: as above; details: MTase-Glo luminescence, SAH detection, recombinant enzyme; at 57.3 µM (top of the series)
# [8] = target: Nicotinamide N-methyltransferase (Homo sapiens) (UniProt P40261); assay: as above; details: MTase-Glo luminescence, SAH detection, recombinant enzyme; measured here: NNMT max response; stronger effect = lower value
# [9] = target: Phenylethanolamine N-methyltransferase (Homo sapiens) (UniProt P11086); assay: as above; details: MTase-Glo luminescence, SAH detection, recombinant enzyme; measured here: PNMT max response; stronger effect = lower value
# Sequence of Phenylethanolamine N-methyltransferase (Homo sapiens) (P11086 whole entry, looked up): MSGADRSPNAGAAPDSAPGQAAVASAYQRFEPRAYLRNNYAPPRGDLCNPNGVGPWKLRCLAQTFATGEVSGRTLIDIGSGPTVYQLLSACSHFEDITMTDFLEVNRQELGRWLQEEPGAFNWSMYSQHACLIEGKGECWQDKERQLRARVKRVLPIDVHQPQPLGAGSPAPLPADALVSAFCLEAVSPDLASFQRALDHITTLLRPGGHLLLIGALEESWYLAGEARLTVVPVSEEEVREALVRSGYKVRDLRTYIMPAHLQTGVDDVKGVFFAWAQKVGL
# Sequence of N-terminal Xaa-Pro-Lys N-methyltransferase 1 (Homo sapiens) (Q9BV86 whole entry, looked up): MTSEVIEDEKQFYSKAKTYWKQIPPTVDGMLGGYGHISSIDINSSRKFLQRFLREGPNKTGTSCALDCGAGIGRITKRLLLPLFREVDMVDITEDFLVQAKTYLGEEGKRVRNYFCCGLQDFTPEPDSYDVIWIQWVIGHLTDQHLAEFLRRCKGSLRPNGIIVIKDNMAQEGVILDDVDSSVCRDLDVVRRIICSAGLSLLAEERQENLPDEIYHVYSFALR
# Sequence of Rap guanine nucleotide exchange factor 3 (Homo sapiens) (O95398 whole entry, looked up): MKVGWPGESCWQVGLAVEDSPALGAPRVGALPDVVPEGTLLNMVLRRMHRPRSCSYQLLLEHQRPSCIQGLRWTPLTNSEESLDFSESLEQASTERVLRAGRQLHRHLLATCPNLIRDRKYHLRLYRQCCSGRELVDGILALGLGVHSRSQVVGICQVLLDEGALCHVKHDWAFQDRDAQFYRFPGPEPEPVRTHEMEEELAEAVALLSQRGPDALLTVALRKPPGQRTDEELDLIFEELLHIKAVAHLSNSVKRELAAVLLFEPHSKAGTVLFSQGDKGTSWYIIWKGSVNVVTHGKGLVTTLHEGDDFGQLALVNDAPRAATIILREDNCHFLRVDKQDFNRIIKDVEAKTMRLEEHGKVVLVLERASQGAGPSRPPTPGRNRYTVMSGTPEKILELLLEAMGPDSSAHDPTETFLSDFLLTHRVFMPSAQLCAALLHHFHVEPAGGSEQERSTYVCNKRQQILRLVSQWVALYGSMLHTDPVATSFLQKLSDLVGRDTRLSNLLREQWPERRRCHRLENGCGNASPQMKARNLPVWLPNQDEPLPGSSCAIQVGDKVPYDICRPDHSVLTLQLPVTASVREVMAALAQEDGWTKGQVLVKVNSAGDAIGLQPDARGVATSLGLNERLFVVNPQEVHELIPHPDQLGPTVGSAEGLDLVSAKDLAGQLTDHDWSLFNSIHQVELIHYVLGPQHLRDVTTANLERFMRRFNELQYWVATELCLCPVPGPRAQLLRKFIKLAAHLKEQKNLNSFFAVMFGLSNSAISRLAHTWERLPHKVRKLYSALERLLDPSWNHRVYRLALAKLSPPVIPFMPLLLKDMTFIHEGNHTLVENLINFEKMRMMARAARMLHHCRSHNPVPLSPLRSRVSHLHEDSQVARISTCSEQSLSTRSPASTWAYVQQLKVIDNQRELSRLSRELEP
# Sequence of Nicotinamide N-methyltransferase (Homo sapiens) (P40261 whole entry, looked up): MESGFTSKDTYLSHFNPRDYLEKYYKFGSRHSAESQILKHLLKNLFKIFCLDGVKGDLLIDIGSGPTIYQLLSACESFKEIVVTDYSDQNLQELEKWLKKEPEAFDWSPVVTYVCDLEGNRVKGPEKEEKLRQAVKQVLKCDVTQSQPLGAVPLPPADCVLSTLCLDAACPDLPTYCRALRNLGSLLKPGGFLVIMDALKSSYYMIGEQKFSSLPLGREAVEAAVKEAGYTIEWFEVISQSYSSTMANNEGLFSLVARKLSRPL
# Sequence of Rap guanine nucleotide exchange factor 4 (Homo sapiens) (Q8WZA2 whole entry, looked up): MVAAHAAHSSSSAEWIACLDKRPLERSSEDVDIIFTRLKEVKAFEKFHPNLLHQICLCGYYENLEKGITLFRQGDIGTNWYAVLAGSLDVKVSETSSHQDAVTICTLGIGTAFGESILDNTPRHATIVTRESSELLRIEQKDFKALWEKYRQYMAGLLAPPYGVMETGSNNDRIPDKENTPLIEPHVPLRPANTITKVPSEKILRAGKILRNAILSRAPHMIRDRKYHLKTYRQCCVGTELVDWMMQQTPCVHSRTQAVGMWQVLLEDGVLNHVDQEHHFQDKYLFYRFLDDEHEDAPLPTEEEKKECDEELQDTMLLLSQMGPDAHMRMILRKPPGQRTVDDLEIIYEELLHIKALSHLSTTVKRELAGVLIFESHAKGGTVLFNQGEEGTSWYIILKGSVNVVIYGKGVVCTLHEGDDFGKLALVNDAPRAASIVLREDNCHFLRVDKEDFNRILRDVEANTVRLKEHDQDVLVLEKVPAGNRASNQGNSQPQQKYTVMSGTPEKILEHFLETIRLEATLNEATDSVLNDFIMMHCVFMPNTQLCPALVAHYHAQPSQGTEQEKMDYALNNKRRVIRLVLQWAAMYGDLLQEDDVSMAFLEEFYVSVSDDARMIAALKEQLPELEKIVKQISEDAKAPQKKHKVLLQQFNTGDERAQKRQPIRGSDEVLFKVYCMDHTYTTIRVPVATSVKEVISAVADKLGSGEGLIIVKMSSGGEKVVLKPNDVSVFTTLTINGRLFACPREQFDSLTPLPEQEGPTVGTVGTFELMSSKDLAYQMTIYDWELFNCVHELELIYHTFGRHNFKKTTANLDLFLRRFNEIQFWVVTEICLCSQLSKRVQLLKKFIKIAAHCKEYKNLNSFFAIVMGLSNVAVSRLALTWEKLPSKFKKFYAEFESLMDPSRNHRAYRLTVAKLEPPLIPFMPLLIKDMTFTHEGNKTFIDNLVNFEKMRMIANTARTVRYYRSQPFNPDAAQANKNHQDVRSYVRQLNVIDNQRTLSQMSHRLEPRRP
# Sequence of Catechol O-methyltransferase (Homo sapiens) (P21964 whole entry, looked up): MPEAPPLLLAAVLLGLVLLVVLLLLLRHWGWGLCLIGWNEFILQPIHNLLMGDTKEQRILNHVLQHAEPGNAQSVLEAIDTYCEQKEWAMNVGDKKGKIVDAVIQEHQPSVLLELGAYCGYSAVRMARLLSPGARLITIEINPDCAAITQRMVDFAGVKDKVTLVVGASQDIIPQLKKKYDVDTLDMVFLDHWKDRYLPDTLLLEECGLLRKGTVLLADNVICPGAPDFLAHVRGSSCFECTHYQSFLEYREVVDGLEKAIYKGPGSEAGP
smiles,measurement,setting,value
C[C@]12CCC(=O)C=C1CC[C@@H]1[C@@H]2CC[C@@]2(C)[C@H]1CC[C@]2(C)O,outcome,[1],inactive
C[C@H](N)C(=O)c1ccccc1,outcome,[1],inactive
CN1C(=O)NC(=O)C(C)(C2=CCCCC2)C1=O (configuration not stated),Potency,[2],inactive
same,Potency,[3],inactive
O=C1CN=C(c2ccccc2)c2cc([N+](=O)[O-])ccc2N1,Potency,[2],inactive
CN1C(=O)CCS(=O)(=O)C1c1ccc(Cl)cc1 (configuration not stated),Potency,[2],inactive
same,Potency,[3],inactive
NC(=O)CS(=O)C(c1ccccc1)c1ccccc1 (configuration not stated),Potency,[2],inactive
CCC(C)C(C)(COC(N)=O)COC(N)=O (configuration not stated),Potency,[2],inactive
C[N+]1(CCF)[C@@H]2CC[C@H]1CC(OC(=O)C(O)(c1ccccc1)c1ccccc1)C2 (some centres not stated),Potency,[2],inactive
CNC(C)(C)Cc1ccccc1,Potency,[2],inactive
same,Potency,[3],inactive
CCCN(CCC)C(=O)Cc1c(-c2ccc(Cl)cc2)nc2ccc(Cl)cn12,Potency,[2],inactive
C[C@]12CCC(=O)C=C1CC[C@@H]1[C@H]3CC[C@](C)(O)[C@@]3(C)CC[C@@H]12,Potency,[2],34.7 µM (active)
same,Potency,[3],21.9 µM (active)
CCN[C@H](C)Cc1cccc(C(F)(F)F)c1,Potency,[2],inactive
CCCCCCCCCC(=O)O[C@H]1CC[C@H]2[C@@H]3CCC4=CC(=O)CC[C@@H]4[C@H]3CC[C@]12C,Potency,[2],inactive
Nc1ccccc1,Potency,[2],inactive
same,Potency,[3],inactive
CCC1(CC)C(=O)C=CNC1=O,Potency,[2],inactive
same,Potency,[3],inactive
CCN[C@@H](C)Cc1ccccc1,Potency,[2],inactive
COc1cccc2c1C(=O)c1c(O)c3c(c(O)c1C2=O)C[C@@](O)(C(=O)CO)CC3OC1CC(N2CCOC(OC)C2)C(O)C(C)O1 (some centres not stated),Potency,[2],0.0047 µM (active)
same,Potency,[3],0.0033 µM (active)
O=c1[nH]c2ccccc2n1C1CCNCC1,Potency,[2],inactive
CCC(C)(C)c1ccc(O)cc1,Potency,[2],inactive
CN1C(=O)COc2c(C(=O)NC3CN4CCC3CC4)cc(Cl)cc21 (configuration not stated),Potency,[2],inactive
same,Potency,[3],inactive
O=C1OC(CCN2CCCCC2)OC1(c1ccccc1)c1ccccc1 (configuration not stated),Potency,[2],8.41 µM (active)
CN(C)CCc1c[nH]c2cccc(OP(=O)(O)O)c12,Potency,[2],inactive
Nc1ccc([As](=O)(O)O)cc1,Potency,[2],inactive
same,Potency,[3],inactive
Cc1ncsc1CCCl,Potency,[2],inactive
Nc1ccn(C[C@@H](CO)OCP(=O)(O)O)c(=O)n1,"activity change, negative = viability loss",[2],-0.956% [at 9.23 µM] (inactive)
same,"activity change, negative = cell killing",[3],-8.19% [at 9.23 µM] (inactive)
C=CCC1(C(C)CC)C(=O)NC(=O)NC1=O (configuration not stated),Potency,[2],inactive
same,Potency,[3],inactive
Clc1cccc(SC2CCNCC2)n1,Potency,[2],inactive
same,Potency,[3],inactive
C[C@]12CC[C@H]3[C@@H](CC[C@@]45O[C@H]4C(O)=C(C#N)C[C@]35C)[C@H]1CC[C@H]2O,Potency,[2],15 µM (active)
same,Potency,[3],10.6 µM (active)
CC(C)c1cccc(C(C)C)c1O,Potency,[2],inactive
CCN[C@@H](C)Cc1cccc(C(F)(F)F)c1,Potency,[2],inactive
same,Potency,[3],inactive
C=C(C)[C@H]1CN[C@H](C(=O)O)[C@H]1CC(=O)O,Potency,[2],inactive
same,Potency,[3],inactive
CCC1(c2ccc(N)cc2)CCC(=O)NC1=O (configuration not stated),Potency,[2],inactive
same,Potency,[3],inactive
CC(C)=CC1C(C(=O)OCN2C(=O)C3=C(CCCC3)C2=O)C1(C)C (configuration not stated),Potency,[2],inactive
same,Potency,[3],inactive
c1ccc(CN2CCNCC2)cc1,Potency,[2],inactive
same,Potency,[3],inactive
Clc1ccc(C(c2ccc(Cl)cc2)C(Cl)(Cl)Cl)cc1,Potency,[2],inactive
Nc1nc(N)nc(NC2CC2)n1,Potency,[2],inactive
same,Potency,[3],inactive
C[C@]12CC[C@@H]3c4ccc(OC(=O)N(CCCl)CCCl)cc4CC[C@H]3[C@@H]1CC[C@@H]2O,outcome,[4],inactive
same,outcome,[5],inactive
CC(C)(C)NCC(O)c1ccccc1Cl (configuration not stated),Potency,[2],inactive
same,Potency,[3],inactive
NC1=NC(=O)C(c2ccccc2)O1 (configuration not stated),Potency,[2],inactive
same,Potency,[3],inactive
CC(C)(N)Cc1ccccc1Cl,Potency,[2],inactive
same,Potency,[3],inactive
CC(NC(C)(C)C)C(=O)c1cccc(Cl)c1 (configuration not stated),Potency,[2],inactive
same,Potency,[3],inactive
CC1(C)C(C=C(Cl)Cl)C1C(=O)OC(C#N)c1cccc(Oc2ccccc2)c1 (configuration not stated),Potency,[2],inactive
same,Potency,[3],inactive
c1ccc(N2CCNCC2)cc1,Potency,[2],inactive
same,Potency,[3],inactive
COC1CC(=C(c2cccs2)c2cccs2)C[N+](C)(C)C1 (configuration not stated),Potency,[3],15 µM (active)
NCCc1ccc(O)cc1,Potency,[2],inactive
same,activity,[6],-7.57%
same,"activity change, negative = inhibition",[7],0.255%
same,activity,[8],-9.22%
same,activity,[9],-8.79%
O=C(O)c1ccc(=O)[nH]c1,Potency,[2],inactive
same,Potency,[3],inactive
C[C@@H](N)[C@@H](O)c1ccccc1,Potency,[2],inactive
same,Potency,[3],inactive
COC(=O)C(Cl)C(=O)OC,Potency,[2],inactive
same,Potency,[3],inactive
CC(C)(C)NCC(O)c1cc(Cl)c(N)c(C(F)(F)F)c1 (configuration not stated),Potency,[2],inactive
same,Potency,[3],inactive
c1ccc2c(c1)sc1ccccc12,Potency,[2],inactive
same,Potency,[3],inactive
CC(=O)C1CCOC1=O (configuration not stated),Potency,[2],inactive
same,Potency,[3],inactive
